Compound activity deposited in PubChem by several laboratories.
Most compounds without a hit are left out; they make up all but 6.6% or so of the library.
MPTP inh: mitochondrial permeability transition pore inhibitors, primary screen, biochemical, isolated mouse mitochondria, absorbance. Ca2+ swelling absorbance, 30 min. inhibition, % at 10 µM. 360,000 tested, 1.4% active;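 active = inhibition of 50% or more, scaled per plate between neutral and stimulator controls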;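 note: 0% = DMSO wells given calcium and 100% = 1 mM EGTA wells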
GRIN3A LBD mod: binders of NR3A ligand-binding domain, primary screen, biophysical, differential scanning fluorimetry, uHTS; Glutamate receptor ionotropic, NMDA 3A (GRIN3A) ligand-binding domain; Tm shift relative to glycine control, % at 25 µM; AID 1259313, 2017; NR3A LBD differential scanning fluorimetry, Tm shift; 0% = protein alone, 100% = glycine-bound protein; 340,000 tested, 2.5% active;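 active = melting temperature shift of at least 10% of the positive control shift, at one fixed dose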
CSC inhib: cancer stem cell viability inhibitors, primary screen, luminescence | inhibition, % at 7.5 µM | cancer stem cell-like cells viability | 300,000 tested, 1.1% active; in the data active = inhibition above about 75%; tested in HMLE shEcad cells
Beta apoptosis: inhibitors of cytokine-induced beta cell apoptosis, primary screen, luminescence | protection from apoptosis, % (no concentration beside the values) | AID 435005, 2010 | 300,000 tested, 0.8% active | INS-1E cytokine-induced death, ATP luminescence, 48 h; percent of positive-control rescue, neutral wells zero;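 active = Every replicate reaches about 75%, or at least half do and their mean reaches it too, limit read from the data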;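 note: 0% = cytokine-treated negative control wells and 100% = positive control rescue; higher means more ATP so stronger rescue from cytokine killing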
Gli-Sufu antag: Gli-Sufu pathway antagonists, primary screen, luciferase luminescence, Sufu-KO-LIGHT cells, uHTS | AID 588413, 2011 | inhibition, % at 5 µM | Sufu-KO-LIGHT fibroblasts, Gli luciferase reporter luminescence | 340,000 tested, 0.74% active;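 active = inhibition above about 55%, limit read from the data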;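 note: 0% = DMSO-treated cells and 100% = wells with medium but no cells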
Mdm2 MdmX PPI: inhibitors of human Mdm2-MdmX association, primary screen, cell-based, luminescence, split luciferase, SaOS-2, uHTS | 330,000 tested, 3% active | Protein Mdm4 (Homo sapiens) + E3 ubiquitin-protein ligase Mdm2 (Homo sapiens), … | inhibition, % at 8 µM | SaOS-2 split-luciferase Mdm2/MdmX complementation;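 active = inhibition of at least 50% at 8 µM in the primary screen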
Target sequence (O15151 whole entry, looked up): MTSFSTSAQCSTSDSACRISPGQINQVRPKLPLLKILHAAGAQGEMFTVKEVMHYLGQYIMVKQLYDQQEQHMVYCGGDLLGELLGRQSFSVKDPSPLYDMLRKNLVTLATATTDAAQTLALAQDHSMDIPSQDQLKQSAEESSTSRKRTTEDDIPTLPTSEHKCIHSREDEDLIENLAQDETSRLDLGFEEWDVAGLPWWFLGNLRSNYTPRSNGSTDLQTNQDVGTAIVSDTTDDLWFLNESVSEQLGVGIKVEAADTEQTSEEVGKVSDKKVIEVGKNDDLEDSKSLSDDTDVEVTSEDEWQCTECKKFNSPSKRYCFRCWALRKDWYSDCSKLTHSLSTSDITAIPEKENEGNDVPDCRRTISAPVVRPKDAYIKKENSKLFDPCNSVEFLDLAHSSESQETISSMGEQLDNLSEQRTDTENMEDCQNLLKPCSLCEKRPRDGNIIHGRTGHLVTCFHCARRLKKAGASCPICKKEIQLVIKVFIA
Target sequence (Q00987 whole entry, looked up): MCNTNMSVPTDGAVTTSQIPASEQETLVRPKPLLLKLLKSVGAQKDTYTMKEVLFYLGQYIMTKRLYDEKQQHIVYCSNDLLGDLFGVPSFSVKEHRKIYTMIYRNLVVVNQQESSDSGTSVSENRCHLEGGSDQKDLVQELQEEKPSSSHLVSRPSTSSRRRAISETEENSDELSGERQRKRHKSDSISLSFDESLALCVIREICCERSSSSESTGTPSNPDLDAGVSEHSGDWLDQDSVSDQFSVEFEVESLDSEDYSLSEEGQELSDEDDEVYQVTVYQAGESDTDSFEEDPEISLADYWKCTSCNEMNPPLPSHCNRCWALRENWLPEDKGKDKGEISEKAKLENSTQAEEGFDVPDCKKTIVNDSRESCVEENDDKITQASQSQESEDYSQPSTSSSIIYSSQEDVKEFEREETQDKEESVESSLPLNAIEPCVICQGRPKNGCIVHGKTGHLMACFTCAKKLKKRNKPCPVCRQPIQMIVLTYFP
* = called active by the depositor; x = not tested or not shown; + = active, no number.

SMILES	MPTP inh	GRIN3A LBD mod	CSC inhib	Beta apoptosis	Gli-Sufu antag	Mdm2 MdmX PPI
O=C(NCc1ccco1)C1Cc2c(-c3cccc(F)c3)ccnc2O1 (stereo unspecified)	0.4	x	x	x	x	x
O=C(CCC(=O)Nc1cccc(Cl)c1)N/N=C/c1cc([N+](=O)[O-])ccc1O	1.1	3.5	13.6	28.9	1.8	41.6
NC1=NC(=Nc2cccc(S(N)(=O)=O)c2)c2ccccc21	1.9	-0.4	4.9	-10.6	0.2	29.0
O=C(/C=C/c1ccc([N+](=O)[O-])cc1)/C=C/c1ccco1	-0.3	x	76.0*	1.6	x	13.8
CC(NC(=O)/C(C#N)=C/c1ccco1)c1ccccc1 (stereo unspecified)	1.0	-2.1	-0.9	-7.1	-0.8	-20.8
C=CCn1cc(CN2CCC(C(=O)Nc3ccc(Oc4cccnc4)cc3)CC2)c(C)n1	-1.4	-4.3	-0.1	-4.9	22.5	3.7
COCCNc1nc2cc(-c3ccccc3OC)sc2c(=O)n1C	-0.6	x	x	x	x	x
NC(=O)c1cc2c(s1)-c1cc(Cl)ccc1SC2	1.3	46.7*	7.0	-9.2	2.9	49.7
O=C1NC(=S)S/C1=C\c1cc(Cl)cc(Cl)c1O	7.6	16.6*	x	x	8.2	x
Cc1cc(C(=O)CN2C(=O)NC3(CCCc4sccc43)C2=O)c(C)n1-c1ccccc1 (stereo unspecified)	0.8	14.8*	5.9	5.4	-16.2	4.7
CCOCCCNC(=O)/C(C#N)=C/c1ccc([N+](=O)[O-])o1	1.3	0.0	+	1.6	2.0	21.4
O=C(NC1CCCC1)C1C(c2ccc(C(F)(F)F)cc2)=Nc2ccccc2N1C(=O)c1cccc2ccccc12 (stereo unspecified)	0.6	x	x	x	x	x
COC(=O)c1ccc2c(c1O)C(=O)c1ccccc1C2=O	0.3	1.2	96.0*	16.1	-35.7	5.4
COc1ccc(NC(=O)CC2(CC(=O)N3CCOCC3)CCCC2)cc1Cl	3.5	0.3	x	0.1	-1.6	0.1
COc1cccc(Nc2ccc(Nc3cccc(OC)c3)nn2)c1	-2.2	33.4*	11.3	-3.3	3.1	23.8
Cn1c(SCC(=O)N/N=C/c2ccc([N+](=O)[O-])s2)nnc1-c1ccc(Cl)cc1	-4.5	8.0	59.1	88.8*	1.1	3.8
NC(=S)NN=Cc1nccc2c(C(F)(F)C(F)(F)C(F)(F)F)cccc12	-1.7	x	x	x	x	x
COc1ccc(Cl)cc1S(=O)(=O)N1CCN(C(=O)c2n[nH]c(=O)c3ccccc23)CC1	0.4	2.3	-2.2	-5.9	5.0	45.6
Nc1nc2ccccc2n1C(=O)c1ccco1	-0.8	15.5*	x	x	-30.3	x
COc1ccc(C(=O)NN/C(C)=C/C(=O)C(F)(F)C(F)(F)C(F)(F)F)cc1	43.9	-1.3	122.8*	78.9*	-17.9	44.0
Oc1cc2c(cc1C(c1ccc(Br)cc1)N1CCCC1)OCO2 (stereo unspecified)	-5.2	29.2*	x	x	-3.7	39.1
O=C(/C=C/c1ccc([N+](=O)[O-])cc1)NCc1cccnc1	0.2	-0.1	-14.1	95.3*	16.8	14.3
COc1ccc(NC(=O)COc2nsnc2N2CCOCC2)c(OC)c1	-0.1	14.0*	4.2	-4.0	-47.0	-3.2
CCOC(=O)c1c(NC(=O)CSc2nccn2C)sc(C(=O)NC)c1C	0.2	-0.6	-6.6	-1.5	9.2	21.8
O=c1[nH]cc(CCc2ccccc2)c(=O)[nH]1	-0.4	x	x	x	x	x
SMILES	MPTP inh	GRIN3A LBD mod	CSC inhib	Beta apoptosis	Gli-Sufu antag	Mdm2 MdmX PPI
COc1ccc(-c2nc3ccccc3s2)cc1	1.6	39.6*	x	x	-101.1	x
O=C(Oc1ccccc1)c1ccc(NC(=O)c2ccco2)cc1	-0.3	-8.2	-4.2	1.3	0.2	-99.6
Cc1ccccc1CN1C(=O)c2ccccc2S1(=O)=O	0.7	1.6	x	-3.3	26.1	27.6
Cc1cccc(S(=O)(=O)NC(=O)C2(C)CCN2C(=O)CC2CCCCC2)c1 (stereo unspecified)	0.6	x	x	x	x	x
CN(C)S(=O)(=O)c1cc(NC(=O)COC(=O)CCSc2ccc(Cl)cc2)ccc1Cl	1.7	13.1*	-8.1	-0.5	-4.6	8.2
Cc1cccc(NC(=S)NCCc2c[nH]c3ccccc23)c1	3.3	28.4*	-34.8	3.2	2.5	-27.4
O=C(CNC(=O)c1cccc(F)c1)N/N=C/c1cccs1	-0.5	-1.7	8.2	-0.7	3.4	-9.6
O=C(NNC(=O)C12CC3CC(CC(C3)C1)C2)c1ccccc1F	-0.3	0.2	0.0	9.3	9.6	-39.6
CC(=O)c1ccc(NC(=O)COc2ccccc2C(=O)Nc2ccccc2)cc1	4.7	15.1*	-3.9	10.1	-9.1	18.0
CCOC(=O)Cc1csc(NC(=O)c2sc3nc4cc(C)ccc4cc3c2N)n1	-0.7	28.0*	-14.7	x	-15.4	-19.7
COc1ccc(Br)c2oc(SC)cc(=O)c12	2.1	10.1*	-4.4	2.2	14.2	-8.6
COc1ccc(NC(=O)COc2cccc3c2CCN(Cc2cccnc2)C3=O)c(OC)c1	1.8	-0.6	-5.7	8.6	7.0	19.6
N#C/C(=C/c1ccc(-c2ccc(S(N)(=O)=O)cc2)o1)C(=O)Nc1ccccc1	3.6	22.9*	1.1	-2.0	3.2	13.6
CC(=O)Nc1ccc(S(=O)(=O)N(Cc2ccccc2)c2ccccc2F)cc1	-0.7	-10.2	1.6	4.7	-22.3	-15.0
C/C(=N\NC(=O)c1cc2ccccc2cc1O)c1cccs1	0.9	13.6*	53.6	1.7	2.1	-88.9
COC(=O)c1ccc(NC(=O)Nc2ccccc2C)cc1	-0.2	0.8	18.8	-2.4	-34.0	-46.1
O=C(Nc1ccccc1)c1cc(C2CCCCN2S(=O)(=O)c2ccccc2)on1 (stereo unspecified)	0.5	x	x	x	x	x
O=C(O)c1cccc(Nc2ccnc(Nc3cccc(C(=O)O)c3)n2)c1	0.2	1.2	x	x	-40.8	47.0
O=c1cc(N2CCCCC2)c(-c2ccccc2)nn1Cc1ccccc1	4.7	-0.7	105.1*	4.1	10.0	12.7
O=S1(=O)N=C(Nc2ccc(O)cc2)c2ccccc21	-3.1	19.1*	-12.5	x	-2.1	4.4
C(=C\c1nccc2c1[nH]c1ccccc12)/c1ccccc1	6.7	16.4*	69.7	12.7	-16.9	32.0
CC(=O)OC1COC(OC2C(O)C(C)OC(OC3C(OC4CCC5(C)C(CCC6(C)C5CC=C5C7CC(C)(C)CCC7(C(=O)O)CCC56C)C4(C)CO)OCC(O)C3O)C2O)C(O)C1OC(C)=O (stereo unspecified)	x	x	-2.5	107.5*	x	17.5
CCOc1cc(/C=N/NC(=O)c2nnn(-c3nonc3N)c2C)ccc1OCc1ccc(F)cc1	0.5	15.4*	-12.0	6.9	-6.1	43.6
CC1(Oc2cccc(F)c2)CCN(Cc2ccc(-c3ccccn3)cc2)C1 (stereo unspecified)	-0.1	x	x	x	x	x
O=C(OCC(=O)N1CCOCC1)c1cccc(S(=O)(=O)Nc2ccc(F)cc2)c1	1.0	0.6	-12.9	4.5	0.9	11.7
